# Laboratory results from PubChem BioAssay (NCATS).
# “And” between values parts separate entries of the source, which are not always exact repeats. Equal entries are not always repeated. Records with an inconclusive call do not appear. A call without a number means that no potency is given here. The source made the active and inactive calls. Unless noted, the call rests on the fitted dose curve; in most records, active means well fitted curve in the direction sought with a large enough effect; inconclusive means small, poorly fitted or top-dose-only effect, or another doubt; inactive means no such curve, though single readings can be large; an effect the other way counts as inactive or inconclusive.
# Experiments:
# [1] = qHTS to identify inhibitors of the type 1 interferon - major histocompatibility complex class I in skeletal muscle: primary screen against the NCATS Mechanism Interrogation Plate v5.0 (MIPE) Libary (AID 1347411); further: nearly all actives have a fitted effect of over 65% in size; further: potency means the concentration at half of the fitted maximal effect
# Method in brief: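 Immortalized human C25cl48 myoblasts with HiBit knocked into endogenous HLA-B*08:01 were stimulated with 4.0 ng/ml IFN-beta and exposed to compounds (11-point 1:3 titration, top 46 uM final) for 24 hrs at 37 C; HiBiT lytic luminescence measured.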
# [2] = molecular target: Calcium and integrin-binding protein 1 (Homo sapiens) (UniProt Q99828); assay: Primary qHTS for Identification of Calcium Integrin Binding Protein 1 (CIB1) Competitor (AID 1508620);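 further: GST tagged CIB1 binding a fluorescein labelled alphaIIb integrin peptide tracer; top concentration of the series differs between compounds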
# Method in brief: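 Fluorescence polarization competition: CIB1-GST (1 uM final) preincubated with compound 15 min at room temperature, then FITC-labeled alphaIIb peptide (100 nM final) added for another 15 min. Polarization read at Ex 480/Em 540.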
# [3] = molecular target: Cytochrome P450 2C9 (Homo sapiens) (UniProt P11712); assay: Cytochrome P450 family 2 subfamily C member 9 (CYP2C9) small molecule antagonists: luciferase biochemical (cell-free) qHTS assay (AID 1645842; active means well fitted curve in the direction sought with a large enough effect in the repeat runs; an effect the other way counts as inactive or inconclusive; further: nearly all actives have a fitted effect of over 55% in size; further: potency means the concentration at half of the fitted maximal effect)
# Method in brief: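 Luminescence, after 20 min with luciferin detection reagent, reflected CYP2C9 turnover during a 1 h NADPH-driven reaction at 37C. Enzyme-substrate mix contained 0.4% bovine serum albumin and was preincubated with compound 10 min at room temperature.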
# [4] = molecular target: N-terminal Xaa-Pro-Lys N-methyltransferase 1 (Homo sapiens) (UniProt Q9BV86); assay: Confirmatory qHTS for Inhibitors of N-terminal methyltransferase 1 (NTMT1): MTaseGlo Assay (AID 1645874); further: potency means the concentration at half of the fitted maximal effect; nearly all actives have a fitted effect of over 65% in size
# Method in brief: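 Compounds are incubated with 125 nM NTMT1 and 100 uM SAM for 15 min before the SPKRIA peptide (1 uM) starts a 30 min room-temperature methylation. SAH is measured by coupled luciferase luminescence and curves fitted to a Hill equation.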
# [5] = Primary qHTS for inhibitors of nuclear receptor binding SET domain protein 2 (NSD2) in an isogenic RCH-ACV NSD2 p.E1099K mutant (9B) (AID 1645876); further: nearly all actives have a fitted effect of over 70% in size; further: potency means the concentration at half of the fitted maximal effect
# [6] = Primary qHTS for inhibitors of nuclear receptor binding SET domain protein 2 (NSD2) in an RCH-ACV wild type WT cells (2C) (AID 1645877); further: nearly all actives have a fitted effect of over 70% in size; further: potency means the concentration at half of the fitted maximal effect
# [7] = molecular target: Catechol O-methyltransferase (Homo sapiens) (UniProt P21964); assay: Confirmatory Screen for Target Class Profiling of Small Molecule Inhibitors of Methyltransferases (AID 1745852); conditions: MTase-Glo luminescence, SAH detection, recombinant enzyme; measured here: COMT max response; stronger effect = lower value
# [8] = molecular target: Cytochrome P450 2D6 (Homo sapiens) (UniProt P10635); assay: Cytochrome P450 family 2 subfamily D member 6 (CYP2D6) small molecule antagonists: luciferase biochemical (cell-free) qHTS assay (AID 1645840; active means well fitted curve in the direction sought with a large enough effect in the repeat runs; an effect the other way counts as inactive or inconclusive; further: nearly all actives have a fitted effect of over 55% in size; further: potency means the concentration at half of the fitted maximal effect)
# Method in brief: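 P450-Glo luminescent screen: recombinant CYP2D6 enzyme–proluciferin substrate mix preincubated with compound 10 min at room temperature, then NADPH regeneration added for 1 h at room temperature. Detection reagent added for 20 min; luciferin light read as relative luminescence units.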
# [9] = qHTS for inhibitors of adenylyl cyclases using a fission yeast platform: a pilot screen against the NCATS LOPAC library (AID 1347410)
# Method in brief: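 GFP from fbp1-GFP reporter, read by Acumen laser cytometry, indicates AC inhibition in fission yeast expressing AC9, GNAS and PDE4D2. Cells grown 18 h in the dark at 30C with compounds, final up to 57 uM.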
# [10] = molecular target: Calcium and integrin-binding protein 1 (Homo sapiens) (UniProt Q99828); assay: Validation qHTS for Identification of Calcium Integrin Binding protein 1 (CIB1) Competitor (AID 1508618)
# Method in brief: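 In this qHTS validation, the LOPAC set (up to 114 uM) was tested for blocking CIB1 binding to a fluorescein-tagged alphaIIb peptide, with FP detection at 480/540 nm.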
# [11] = molecular target: Papain (Carica papaya) (UniProt P00784); assay: Primary qHTS assay for inhibitors of the protease papain (AID 1645873);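 further: papain turnover of Z-FR-AMC read as the AMC fluorescence gain over 10 min; series mostly up to about 50 µM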
# [12] = qHTS to identify inhibitors of the type 1 interferon - major histocompatibility complex class I in skeletal muscle: primary screen against the NCATS Pharmaceutical Collection (AID 1347407);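 further: luminescence of HiBiT knocked into endogenous HLA-B as interferon-induced MHC class I level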
# Method in brief: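 Compounds […] were added to CRISPR-engineered HLA-B-HiBiT C25cl48 human myoblasts with 4.0 ng/ml IFN-beta. After 24 hrs at 37 C, cells were lysed and HiBiT luminescence measured.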
# [13] = molecular target: Protein phosphatase 1D (Homo sapiens) (UniProt O15297); assay: RapidFire Mass Spectrometry qHTS Assay for Modulators of WT P53-Induced Phosphatase 1 (WIP1) (AID 1347424);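 further: amount of dephosphorylated VEPPL-S-QETFS peptide product formed by WIP1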; further: potency means the concentration at half of the fitted maximal effect
# Method in brief: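 WIP1 (10 nM final) was preincubated 1 h at room temperature with compounds in Tris-HCl pH 7.5, 30 mM MgCl2, TCEP, EGTA, BSA; 2 uM VEPPL-pS-QETFS phosphopeptide was added for 5 min, quenched with formic acid, and dephosphorylated product quantified by RapidFire MS.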
# [14] = Primary qHTS for inhibitors of La Crosse Virus (LACV) - induced cell death in SH-SY5Y cells (AID 1508616);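 further: top concentration of the series differs between compounds; higher means more rescue of cells from virus-induced death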
# Method in brief: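 Luminescent ATP readout (ATPLite 1step, 5 min room temperature) measured rescue from LACV-induced death after 6 days of infection at 0.01 MOI; normalized to infected DMSO wells and uninfected DMSO wells.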
# [15] = Confirmatory qHTS for small molecule stabilizers of the endoplasmic reticulum resident proteome: Secreted ER Calcium Modulated Protein (SERCaMP) assay (AID 1508628);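 further: SH-SY5Y cells given compound 16 h then thapsigargin 100 nM for 4 h; series mostly up to about 76 µM; nearly all actives have a fitted effect of over 40% in size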
# Method in brief: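 We seeded SH-SY5Y-GLuc-SERCaMP cells, added compounds (three concentrations in the primary run, eleven up to 76.6 uM in confirmation), incubated 16 h, depleted ER calcium with thapsigargin, and read luciferase 4 h later.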
# [16] = molecular target: Cytochrome P450 3A4 (Homo sapiens) (UniProt P08684); assay: Cytochrome P450 family 3 subfamily A member 4 (CYP3A4) small molecule antagonists: luciferase qHTS assay (AID 1645841; active means well fitted curve in the direction sought with a large enough effect in the repeat runs; an effect the other way counts as inactive or inconclusive; further: potency means the concentration at half of the fitted maximal effect; nearly all actives have a fitted effect of over 45% in size)
# Method in brief: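 P450-Glo CYP3A4 enzyme with proluciferin substrate was preincubated with DMSO-dissolved compounds for 10 min at room temperature. NADPH regeneration solution started a 1 h reaction. Detection reagent stopped it, and luminescence was read after 20 min.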
# [17] = molecular target: Protein phosphatase 1D (Homo sapiens) (UniProt O15297); assay: Rhodamine-PBP qHTS Assay for Modulators of WT P53-Induced Phosphatase 1 (WIP1) (AID 1347425)
# Method in brief: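 Steps: enzyme with Rh-PBP sensor and compounds, room-temperature incubation of 1 hr, baseline read, addition of VEPPL-pS-QETFS (10 uM final), kinetic fluorescence reads at 525/598 nm. Activity equals final minus baseline signal.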
# [18] = Primary qHTS for small molecule stabilizers of the endoplasmic reticulum resident proteome: Secreted ER Calcium Modulated Protein (SERCaMP) assay (AID 1508630)
# Method in brief: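 GLuc-SERCaMP-expressing SH-SY5Y cells, pretreated 16 h with compound, are challenged with thapsigargin to empty ER calcium stores; after 4 h, coelenterazine is added directly to the medium and luminescence is imaged.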
# [19] = A High-Content qHTS Against Drug Library for the Identification of Small Molecules that Inhibit DYT1 Early Onset Primary Dystonia-Associated Cell Pathology (AID 1645839; calls by dose curve; further: series mostly up to about 46 µM)
# Method in brief: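 Readout: %pathology, the punctate EGFP-TorsinA distribution from imaging, as the primary channel and cell count as the toxicity counterscreen. HEK293 Flp-In cells expressing delE TorsinA were induced with tetracycline and treated with compound for 48 h.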
# Cytochrome P450 2D6 (Homo sapiens), sequence (P10635 whole entry, looked up): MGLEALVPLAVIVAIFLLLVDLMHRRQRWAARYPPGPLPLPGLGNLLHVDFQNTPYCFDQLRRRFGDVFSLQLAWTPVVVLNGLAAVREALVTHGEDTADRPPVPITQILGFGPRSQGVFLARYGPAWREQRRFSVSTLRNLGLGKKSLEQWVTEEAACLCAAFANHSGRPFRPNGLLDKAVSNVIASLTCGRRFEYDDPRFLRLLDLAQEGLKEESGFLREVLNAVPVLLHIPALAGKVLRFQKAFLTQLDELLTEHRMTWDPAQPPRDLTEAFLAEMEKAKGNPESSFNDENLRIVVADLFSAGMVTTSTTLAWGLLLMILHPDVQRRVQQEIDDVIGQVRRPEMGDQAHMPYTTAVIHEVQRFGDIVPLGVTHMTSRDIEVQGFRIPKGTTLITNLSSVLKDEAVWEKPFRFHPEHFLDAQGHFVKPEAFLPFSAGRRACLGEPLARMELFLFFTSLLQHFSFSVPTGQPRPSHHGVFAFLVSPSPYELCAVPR
# Catechol O-methyltransferase (Homo sapiens), sequence (P21964 whole entry, looked up): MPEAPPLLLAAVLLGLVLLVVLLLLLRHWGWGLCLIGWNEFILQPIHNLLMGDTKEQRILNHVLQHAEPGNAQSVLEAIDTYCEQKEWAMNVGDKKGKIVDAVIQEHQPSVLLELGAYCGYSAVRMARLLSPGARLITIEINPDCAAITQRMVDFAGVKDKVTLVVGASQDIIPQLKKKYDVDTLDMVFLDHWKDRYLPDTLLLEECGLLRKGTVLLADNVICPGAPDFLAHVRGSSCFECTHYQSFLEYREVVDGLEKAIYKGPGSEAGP
# Protein phosphatase 1D (Homo sapiens), sequence (O15297 whole entry, looked up): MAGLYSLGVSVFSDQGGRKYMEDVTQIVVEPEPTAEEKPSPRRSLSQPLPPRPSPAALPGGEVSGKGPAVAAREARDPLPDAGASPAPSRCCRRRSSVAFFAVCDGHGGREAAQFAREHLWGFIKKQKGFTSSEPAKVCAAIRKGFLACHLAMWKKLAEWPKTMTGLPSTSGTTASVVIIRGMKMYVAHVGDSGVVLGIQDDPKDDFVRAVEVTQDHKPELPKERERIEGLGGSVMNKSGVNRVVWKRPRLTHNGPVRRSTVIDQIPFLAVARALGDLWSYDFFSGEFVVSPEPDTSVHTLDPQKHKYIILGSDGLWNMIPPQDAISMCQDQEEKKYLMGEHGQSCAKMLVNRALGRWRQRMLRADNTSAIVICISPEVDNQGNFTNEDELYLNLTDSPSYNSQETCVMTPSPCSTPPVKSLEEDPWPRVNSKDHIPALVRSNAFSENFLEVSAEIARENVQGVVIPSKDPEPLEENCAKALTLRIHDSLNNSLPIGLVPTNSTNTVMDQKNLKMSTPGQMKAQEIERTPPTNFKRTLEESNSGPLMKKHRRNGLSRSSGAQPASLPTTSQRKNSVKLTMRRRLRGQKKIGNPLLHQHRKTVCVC
# Cytochrome P450 2C9 (Homo sapiens), sequence (P11712 whole entry, looked up): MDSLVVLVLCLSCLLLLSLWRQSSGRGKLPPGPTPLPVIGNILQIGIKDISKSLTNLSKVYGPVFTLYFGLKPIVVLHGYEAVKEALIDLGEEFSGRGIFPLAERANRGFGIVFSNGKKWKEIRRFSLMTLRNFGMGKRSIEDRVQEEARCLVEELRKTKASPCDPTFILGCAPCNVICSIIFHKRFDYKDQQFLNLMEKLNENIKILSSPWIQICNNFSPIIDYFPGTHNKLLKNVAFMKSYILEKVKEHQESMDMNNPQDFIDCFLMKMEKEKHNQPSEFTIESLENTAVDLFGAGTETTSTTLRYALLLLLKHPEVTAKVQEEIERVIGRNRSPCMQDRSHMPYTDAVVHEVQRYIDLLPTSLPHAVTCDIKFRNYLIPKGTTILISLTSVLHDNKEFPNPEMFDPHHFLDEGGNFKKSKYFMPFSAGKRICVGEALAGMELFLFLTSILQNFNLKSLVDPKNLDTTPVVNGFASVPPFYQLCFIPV
# Calcium and integrin-binding protein 1 (Homo sapiens), sequence (Q99828 whole entry, looked up): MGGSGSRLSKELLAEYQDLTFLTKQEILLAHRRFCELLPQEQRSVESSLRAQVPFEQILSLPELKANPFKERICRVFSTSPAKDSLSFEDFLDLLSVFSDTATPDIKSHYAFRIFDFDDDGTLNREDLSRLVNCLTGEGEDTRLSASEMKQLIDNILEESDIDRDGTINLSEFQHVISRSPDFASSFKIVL
# N-terminal Xaa-Pro-Lys N-methyltransferase 1 (Homo sapiens), sequence (Q9BV86 whole entry, looked up): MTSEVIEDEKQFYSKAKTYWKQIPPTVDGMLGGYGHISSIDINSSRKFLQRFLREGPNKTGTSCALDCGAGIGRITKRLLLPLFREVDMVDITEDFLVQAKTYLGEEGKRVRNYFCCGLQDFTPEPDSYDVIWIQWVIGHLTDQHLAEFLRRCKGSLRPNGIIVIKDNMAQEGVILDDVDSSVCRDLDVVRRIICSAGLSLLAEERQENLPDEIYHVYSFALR
# Cytochrome P450 3A4 (Homo sapiens), sequence (P08684 whole entry, looked up): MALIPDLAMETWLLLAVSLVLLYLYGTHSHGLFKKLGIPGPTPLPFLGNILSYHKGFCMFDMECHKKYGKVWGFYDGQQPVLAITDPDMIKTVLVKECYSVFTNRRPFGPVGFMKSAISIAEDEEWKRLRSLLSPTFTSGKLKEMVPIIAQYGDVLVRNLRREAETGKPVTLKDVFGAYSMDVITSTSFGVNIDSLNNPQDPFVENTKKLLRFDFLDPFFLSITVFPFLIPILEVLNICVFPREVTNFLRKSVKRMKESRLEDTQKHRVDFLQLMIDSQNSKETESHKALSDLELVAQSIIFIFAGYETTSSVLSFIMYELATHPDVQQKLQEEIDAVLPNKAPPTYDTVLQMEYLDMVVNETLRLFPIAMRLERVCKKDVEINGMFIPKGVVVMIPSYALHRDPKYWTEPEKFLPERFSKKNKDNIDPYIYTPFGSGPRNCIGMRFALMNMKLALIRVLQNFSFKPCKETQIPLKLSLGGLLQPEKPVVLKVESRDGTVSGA
# Papain (Carica papaya), sequence (P00784 whole entry, looked up): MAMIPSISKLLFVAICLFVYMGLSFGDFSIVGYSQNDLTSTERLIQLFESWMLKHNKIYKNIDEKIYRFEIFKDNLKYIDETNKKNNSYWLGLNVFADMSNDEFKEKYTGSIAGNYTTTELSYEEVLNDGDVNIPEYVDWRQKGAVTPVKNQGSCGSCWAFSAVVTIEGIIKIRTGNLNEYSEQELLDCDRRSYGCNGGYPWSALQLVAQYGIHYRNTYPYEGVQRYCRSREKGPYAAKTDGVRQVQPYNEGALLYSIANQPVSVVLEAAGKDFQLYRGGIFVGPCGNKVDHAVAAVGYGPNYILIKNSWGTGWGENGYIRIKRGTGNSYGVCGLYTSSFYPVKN
smiles,measurement,setting,value
CCN1CCN(Cc2ccc(Nc3ncc(F)c(-c4cc(F)c5nc(C)n(C(C)C)c5c4)n3)nc2)CC1,Potency,[1],10.4 µM (active)
same,Potency,[2],inactive
same,Potency,[3],inactive
same,Potency,[4],20 µM (active)
same,Potency,[5],728 nM (active) and 468 nM (active)
same,Potency,[6],649 nM (active) and 417 nM (active)
same,activity,[7],-78.7%
COc1ccc(C(=O)C2CCN(CC(=O)N(Cc3nc4c(c(=O)[nH]3)COCC4)CC3CC3)CC2)cc1,Potency,[1],inactive
same,Potency,[2],inactive
same,Potency,[8],inactive
same,Potency,[5],inactive
same,Potency,[6],inactive
CCN1CCN(Cc2ccc(NC(=O)Nc3ccc(Oc4cc(NC)ncn4)cc3)cc2C(F)(F)F)CC1,Potency,[1],7.39 µM (active)
same,Potency,[2],inactive
same,Potency,[8],10.7 µM (active)
same,Potency,[5],3.65 µM (active) and 2.35 µM (active)
same,Potency,[6],3.65 µM (active) and 2.35 µM (active)
same,activity,[7],-1.25%
Cc1ccc(-c2ccc3c(ccc4sc5c(c43)NC[C@@H](C)NC5=O)n2)cn1,Potency,[1],18.6 µM (active)
same,Potency,[2],inactive
same,Potency,[8],inactive
same,Potency,[6],16.6 µM (active)
CCOc1cc2ncc(C#N)c(Nc3ccc(F)c(Cl)c3)c2cc1NC(=O)/C=C/CN(C)C,Potency,[1],2.62 µM (active)
same,Potency,[2],inactive
same,Potency,[3],3.79 µM (active)
same,Potency,[4],1.2 µM (active)
same,Potency,[5],459 nM (active) and 742 nM (active)
same,Potency,[6],1.03 µM (active) and 590 nM (active)
same,activity,[7],-96.3%
COCCN1CCN(Cc2ccc(-c3n[nH]c4c3C(=O)c3c(NC(=O)NN5CCOCC5)cccc3-4)cc2)CC1,Potency,[1],0.208 µM (active)
same,Potency,[2],inactive
same,Potency,[3],2.13 µM (active)
same,Potency,[5],45.9 nM (active) and 59 nM (active)
same,Potency,[6],36.5 nM (active) and 52.5 nM (active)
Cc1ccc(NC(=O)Nc2cc(C(F)(F)F)ccc2F)cc1Nc1ccc2c(c1)NC(=O)/C2=C\c1ccc[nH]1,Potency,[1],23.4 µM (active)
same,Potency,[2],inactive
same,Potency,[8],inactive
same,Potency,[3],inactive
same,Potency,[5],11.5 µM (active) and 16.6 µM (active)
same,Potency,[6],20.5 µM (active)
COc1cc2ncnc(Nc3cccc(Cl)c3F)c2cc1OC(=O)N1CCN(C)C[C@H]1C,Potency,[1],inactive
same,Potency,[2],inactive
CC[C@]1(O)CC2CN(CCc3c([nH]c4ccccc34)[C@@](C(=O)OC)(c3cc4c(cc3OC)N(C)[C@H]3[C@@](O)(C(=O)OC)[C@H](OC(C)=O)[C@]5(CC)C=CCN6CC[C@]43[C@@H]65)C2)C1 (some centres undefined),outcome,[9],inactive
same,outcome,[10],inactive
same,Potency,[2],inactive
same,outcome,[11],inactive
same,Potency,[5],57.8 nM (active) and 417 nM (active)
same,Potency,[6],45.9 nM (active) and 372 nM (active)
COc1cc(C(=O)NC2CCN(C)CC2)c(F)cc1Nc1ncc2c(n1)N(C1CCCC1)CC(F)(F)C(=O)N2C,Potency,[1],14.7 µM (active)
same,Potency,[2],inactive
same,Potency,[8],inactive
same,Potency,[3],5.35 µM (active)
same,Potency,[5],59 nM (active)
same,Potency,[6],0.0833 µM (active)
O=C(/C=C/c1cccc(S(=O)(=O)Nc2ccccc2)c1)NO,Potency,[1],2.34 µM (active)
same,Potency,[2],inactive
same,Potency,[8],21.3 µM (active)
same,Potency,[3],10.7 µM (active)
same,Potency,[5],356 nM (active) and 296 nM (active)
same,Potency,[6],252 nM (active) and 332 nM (active)
CC(C)[C@@H](CS(=O)(=O)C(C)C)N1C(=O)[C@@](C)(CC(=O)O)C[C@H](c2cccc(Cl)c2)[C@H]1c1ccc(Cl)cc1,Potency,[1],inactive
same,Potency,[2],inactive
same,Potency,[8],inactive
same,Potency,[3],15.1 µM (active)
same,Potency,[5],1.15 µM (active) and 833 nM (active)
same,Potency,[6],515 nM (active) and 662 nM (active)
CC#CC(=O)N1CCC[C@H]1c1nc(-c2ccc(C(=O)Nc3ccccn3)cc2)c2c(N)nccn12,Potency,[1],inactive
same,Potency,[2],inactive
CCOCc1nc2c(N)nc3ccccc3c2n1CC(C)(C)O,Potency,[1],inactive
same,Potency,[2],inactive
same,Potency,[3],inactive
same,Potency,[5],inactive
Cc1ccc(N)cc1O,outcome,[12],inactive
same,Potency,[13],44.7 µM (active)
same,outcome,[14],inactive
same,outcome,[15],inactive
same,Potency,[8],2.45 µM (active)
same,Potency,[3],20 µM (active)
CCCCNc1ncc2c(-c3ccc(CN4CCN(C)CC4)cc3)cn(C3CCC(O)CC3)c2n1 (centres undefined),Potency,[1],9.3 µM (active)
same,Potency,[2],inactive
same,Potency,[3],15.1 µM (active)
same,Potency,[5],1.64 µM (active) and 2.95 µM (active)
same,Potency,[6],205 nM (active) and 332 nM (active) and 662 nM (active)
CNC(=O)c1cc(Oc2ccc3nc(N[C@@H]4CCCC[C@H]4O)sc3c2)ccn1,Potency,[1],inactive
same,Potency,[2],inactive
same,Potency,[8],16.9 µM (active)
same,Potency,[3],8.49 µM (active)
Cc1ccc(NC(=O)c2ccc(CN3CC[C@H](N(C)C)C3)c(C(F)(F)F)c2)cc1Nc1nccc(-c2cncnc2)n1,Potency,[1],16.1 µM (active)
same,Potency,[2],inactive
same,Potency,[16],1.69 µM (active)
same,Potency,[5],8110 nM (active)
same,Potency,[6],7.23 µM (active)
O=C(O)c1ccccc1NCCc1ccccc1,outcome,[12],inactive
same,Potency,[13],inactive
same,outcome,[17],inactive
same,outcome,[14],inactive
same,Potency,[2],inactive
same,outcome,[18],inactive
same,Potency,[19],inactive
same,Potency,[8],11 µM (active)
same,Potency,[5],inactive
same,Potency,[6],inactive
CNCc1ccc(-c2cc(-c3nc(-c4ccc(S(=O)(=O)C(C)C)cc4)cnc3N)on2)cc1,Potency,[1],inactive
same,Potency,[2],inactive
same,Potency,[8],inactive
same,Potency,[3],2.13 µM (active)
same,Potency,[5],183 nM (active) and 83.3 nM (active)
same,Potency,[6],183 nM (active) and 93.4 nM (active)
CCCN1CCN(c2ccc(C(=O)NC3(C(=O)NCC#N)CCCCC3)cc2)CC1,Potency,[1],inactive
same,Potency,[2],inactive
same,Potency,[8],inactive
same,Potency,[3],inactive
same,Potency,[5],inactive
same,Potency,[6],inactive
